The panel holds about 83,000 compounds, 20% with a hit somewhere; the sample as a whole holds those more often.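 Assay: single dose, 48 h. Readout: percent growth (0 = no net growth; negative = cell death). Active: <10.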 Values without a mark were called inactive. The source made the active and inactive calls.

Common to all, as to assay: NCI-60 one-dose screen, 48 h (100 = growth as untreated, 0 = no growth, -100 = all killed)
Assay [1] concerns DU-145 prostate. The settings on record: 10 µM unless noted.
For assay [2], the system named is K-562 leukemia. The settings on record: 10 µM unless noted.
The test system of assay [3] is MDA-MB-231 breast. The settings on record: 10 µM unless noted.
Assay [4] relates to RXF 393 renal. Particulars: 10 µM unless noted.
The test system of assay [5] is SF-268 CNS. The settings on record: 10 µM unless noted.
Assay [6] has as its system SF-295 CNS. The settings on record: 10 µM unless noted.
The test system of assay [7] is SF-539 CNS. Particulars: 10 µM unless noted.
The test system of assay [8] is UACC-257 melanoma. The settings on record: 10 µM.
Assay [9] has as its system M14 melanoma. Particulars: 10 µM unless noted.
For assay [10], the system named is MALME-3M melanoma. Particulars: 10 µM unless noted.

On to `COC(=O)C(CC(=O)c1ccc(-c2ccccc2)cc1)c1ccccc1` (stereo not drawn), for which the growth is 72.7% in assay [1]; 20.6% in [2]; 66.3% in [3]; 56.5% in assay [4]; 88.7% in [5]; 58.6% in [6]. The growth was 34.7% in assay [7], 66.7% in [8] and 42.6% in assay [9].

As for `CCC(=O)Oc1cc(/C=C/C(=O)O[C@H]2C[C@H]3CN4CCc5c([nH]c6cc(OC)ccc56)[C@@H]4C[C@@H]3[C@@H](C(=O)OC)[C@@H]2OC)ccc1OC`, the growth in [1] is 82.9%; in assay [2] it was 39.7%; in assay [3], 49.7%; in [4], 57.9%; in [5], 74.8%; in assay [6] it was 106%. In addition, the growth was 84.6% in assay [7], 74.9% in assay [8] and 82.5% in assay [9].

As for `Nc1c(C(=O)Nc2ccccc2)sc2nc3c(cc12)CN(Cc1ccccc1)CC3`, the growth in assay [1] is 58.9%; in [2], 61.1%; in assay [3] it was 42.6%; in assay [4], 49.9%; in assay [5] it was 48.8%; in assay [6] it was 66.4%. The growth was 12.6% in assay [7], 74% in assay [8] and 82.2% in assay [9].

On to `NC(C(=O)O)C(O)c1ccc(OCc2ccccc2)c(OCc2ccccc2)c1` (stereo not drawn), for which the growth in assay [1] was 107%; in [2] it was 95.6%; in assay [10] it was 114%; in assay [4], 100%; in assay [5], 97.4%; in assay [6], 97.8%. Further, the growth in [7] was 97.2%; in assay [9] it was 97.4%.

For the molecule `CC(=O)C1CCC(C)=CC1=O` (stereo not drawn), the growth in assay [1] was 114%; in assay [10], 93.4%; in [3] it was 104%; in assay [4], 113%; in assay [5] it was 99.1%; in assay [6], 101%. Besides, the results for the growth in [7], in assay [8] and in [9] were 99.6%, 92.8% and 97.5%, respectively.

As for `O=S(=O)(NCCNc1nccc(-c2c(-c3ccccc3)nc3sccn23)n1)c1ccc(O)cc1`, the growth is 46% in assay [1]; 35.9% in assay [2]; 50% in assay [3]; 45.9% in assay [4]; 46.5% in [5]; 47.3% in assay [6]. The figures for the growth in assay [7], in assay [8] and in [9] were 59.2%, 82.4% and 35.7%, respectively.

Take `CCC(c1ccc(OC)cc1)C(CC)c1ccc(O)c(CN2CCCC2)c1` (stereo not drawn): the growth in [1] was 43.3%; in assay [2], -32.1% (active); in [10] it was -56.1% (active); in assay [4] it was -31.1% (active); in assay [5], 21.2%; in assay [6], -51.2% (active). Also, the growth in assay [7] is -18.9% (active); in assay [9], -47.4% (active).

Regarding `Clc1nc2ccccc2nc1CI`, the growth in assay [1] is 109%; in assay [2], 21.3%; in [10], 49.5%; in assay [4] it was 94.9%; in assay [5], 113%; in [6] it was 95.8%. For the same molecule, the growth is 97.8% in assay [7], 119% in assay [8] and 55.3% in assay [9].

On to `CCN(CC)c1cc(/C=C/c2ccc(OC)c(OC)c2)nc2cc(F)c(F)cc12`, for which the growth in assay [1] is 71.8%; in assay [10] it was 4.61% (active); in [3], 8.74% (active); in [4] it was -58.7% (active); in assay [5], 7.33% (active); in assay [6], -66% (active). The growth is 4.7% (active) in assay [7], 87.7% in [8] and 74.6% in assay [9].

Regarding `COc1cc(/C=C2\CCCC3=C2N=C2SC(C)=NN2C3c2cc(OC)c(OC)c(OC)c2)cc(OC)c1OC` (stereo not drawn), the growth was 4.69% (active) in assay [1]; 6.05% (active) in assay [2]; -39.6% (active) in assay [3]; 24.2% in assay [4]; 9.86% (active) in [5]; 5.96% (active) in assay [6]. Also, the growth in assay [7] is -21.6% (active); in assay [8], 49.3%; in assay [9], 10.6%.

For `CC1=NN2C(=NC3=C(CCC/C3=C\c3ccc(Cl)cc3)C2c2ccc(Cl)cc2)S1` (stereo not drawn), the growth in assay [1] was 101%; in [2], 100%; in [3], 109%; in [4] it was 106%; in assay [5], 98.6%; in [6], 102%. In addition, the growth was 102% in assay [7], 106% in assay [8] and 92.3% in assay [9].

For `COc1ccc(C2=NN(c3ccc(S(N)(=O)=O)cc3)C(c3cn(-c4ccccc4)nc3-c3ccc(Cl)cc3)C2)cc1` (stereo not drawn), the growth is 95.2% in [1]; 66.9% in [2]; 93.5% in [3]; 97.3% in assay [4]; 85.6% in [5]; 93.1% in [6]. Further, the growth in [7] is 102%; in assay [8], 95.4%; in assay [9], 83.9%.

`Cn1c(C(N)=O)cc2c1-c1nc(NC3CCCCC3)ncc1CCC2`: the growth was 103% in assay [1]; 101% in assay [2]; 78.4% in assay [3]; 59.5% in assay [4]; 84.8% in [5]; 91.3% in assay [6]. For the same molecule, the growth was 80.6% in assay [7], 106% in assay [8] and 109% in [9].

Regarding `COc1cc(NS(C)(=O)=O)ccc1Nc1c2ccc([N+](=O)[O-])cc2nc2c(C)cccc12`, the growth was -13.1% (active) in assay [1]; 4.57% (active) in assay [2]; 14.4% in assay [10]; 10.4% in [4]; 7.28% (active) in assay [5]; -43.7% (active) in assay [6]. The growth in assay [7] is -13.7% (active); in [8], 2.11% (active); in [9] it was 22.6%.

On to `O=C(CC(O)c1ccncc1)c1ccccc1` (stereo not drawn), for which the growth is 3.98% (active) in [1]; 57.9% in assay [2]; 91.9% in [10]; -69.4% (active) in assay [4]; 74.9% in assay [5]; 51.8% in [6]. For the same molecule, the figures for the growth in assay [7], in assay [8] and in assay [9] were 8.03% (active), 83.1% and 90.8%, respectively.

For the origin of these results see PubChem BioAssay (NCI).
